Measurements from the supplement of paper PMC12340641.
Where a name gives a salt, the structure may show the parent alone.

Each compound was assayed on HEK293FT dCK*-IKZF1 (assay: relative growth recovery (pomalidomide 10 uM = 100%, DMSO = 0%); higher = more growth rescue (IKZF1 fusion degradation)). Details: compound concentration: 5 uM; AraC concentration: 0.3 uM; overnight pretreatment + 4 days AraC.
Outline: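 Means of duplicates from different days are given for growth recovery, normalised per plate against a reference degrader and vehicle. The reference degrader set the 100% level and vehicle the 0% level. HEK293FT cells stably expressing a deoxycytidine kinase–IKZF1 fusion (300/well, 384-well) received 5 μM compound 2 h after seeding and, after overnight at 37 °C, 0.3 μM of a nucleoside suicide substrate plus medium for 4 days. Nuclei stained with Hoechst 33342 were then counted by whole-well imaging on day 5.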
In the case of `CC1=C(C(=O)OC(C)C)C(c2cccc([N+](=O)[O-])c2)C(C(=O)OC2CN(C(c3ccccc3)c3ccccc3)C2)=C(N)N1` (configuration not stated) [Azelnidipine], the relative growth recovery is reported as 0.07%. In the case of `Cc1cc(C2CCCCC2)n(O)c(=O)c1`, the relative growth recovery is reported as -10.6%. With `Cc1cccc(C)c1NC(=O)CN1CCN(CCCC(c2ccc(F)cc2)c2ccc(F)cc2)CC1` [lidoflazine] the relative growth recovery was 36.1%. Work on `O=C(O)C(O)Cc1ccc(O)c(O)c1` (configuration not stated) [Sodium Danshensu] yielded a relative growth recovery of -0.76%. `CCN(CC)CCCN(c1ccccc1)C1Cc2ccccc2C1` [aprindine] was tested, and the relative growth recovery was 1.23%. For `CN[C@H]1CC[C@@H](c2ccc(Cl)c(Cl)c2)c2ccccc21`, the relative growth recovery was -1.94%. For `O=C(Nc1ccc(C(O)(C(F)(F)F)C(F)(F)F)cc1)c1ccc(C(F)(F)F)cc1`, the relative growth recovery was 53.1%. Compound `CCc1nc(N)nc(N)c1-c1ccc(Cl)cc1` [Pyrimethamine] has a relative growth recovery of -1.87%. `CN(C)CCN1C(=O)c2cccc3cc(N)cc(c23)C1=O` [Amonafide] showed a relative growth recovery of -11.7%. `CO/N=C1\C[C@]2(C[C@@H]3C[C@@H](C/C=C(\C)C[C@@H](C)/C=C/C=C4\CO[C@@H]5[C@H](O)C(C)=C[C@@H](C(=O)O3)[C@]45O)O2)O[C@H](/C(C)=C/C(C)C)[C@H]1C` was tested, and the relative growth recovery was -1.09%. For `CCCS(=O)c1ccc2nc(NC(=O)OC)[nH]c2c1` (configuration not stated) [Albendazole Oxide (Ricobendazole)], the relative growth recovery was -2.83%. With `COc1cccc2c(O)c3c(O)c4c(c(O)c3c(O)c12)=C(O[C@H]1C[C@H](N)[C@H](O)[C@H](C)O1)C[C@](O)(C(C)=O)C=4` [Daunorubicin HCl] the relative growth recovery was -13.9%.
